Records with an inconclusive call do not appear. A call without a number means that no potency is given here. Unmarked numbers belong to inactive results. Calls of active or inactive are those of the source. The call rests on the fitted dose curve; in most records, active means well fitted activation curve with a large enough effect; inconclusive means small, poorly fitted or top-dose-only effect; inactive means flat fitted curve, though single readings scatter.
Test: qHTS assay to identify small molecule phospholipidosis (PLD) inducers (AID 1259344)
Conditions: HepG2 phospholipidosis, LipidTOX Red imaging, 24 h; series mostly up to 38.3 µM
Procedure, shortened: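 Image-based: LipidTOX Red pit count/intensity per well and per cell; HepG2, 24 h compound at 37 C, PFA fixation, Hoechst counterstain.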

**Q.** Which Potency does the source give for NCC[C@H](O)C(=O)N[C@@H]1C[C@H](N)[C@@H](O[C@H]2O[C@H](CN)CC[C@H]2N)[C@H](O)[C@H]1O[C@H]1O[C@H](CO)[C@@H](O)[C@H](N)[C@H]1O here?
**A.** inactive

**Q.** Which Potency does the source give for NC[C@@H]1CC[C@@H](N)[C@@H](O[C@H]2[C@H](O)[C@@H](O[C@H]3O[C@H](CO)[C@@H](O)[C@H](N)[C@H]3O)[C@H](N)C[C@@H]2N)O1 here?
**A.** inactive

**Q.** For FC(F)(F)COCC(F)(F)F, which Potency is on record?
**A.** inactive

**Q.** Which Potency does the source give for NC(N)=NCC1COC2(CCCCC2)O1 (centres undefined) here?
**A.** inactive

**Q.** Which Potency does the source give for CC(C)COC(=O)OCN1C(=O)CN(CCN2CC(=O)N(COC(=O)OCC(C)C)C(=O)C2)CC1=O here?
**A.** inactive

**Q.** For N=C(N)c1ccc(/C=C/c2ccc(C(=N)N)cc2O)cc1, which Potency is on record?
**A.** inactive

**Q.** Which Potency does the source give for CCCCC[C@H](O)/C=C/[C@@H]1[C@@H](C/C=C\CCCC(=O)O)[C@@H](O)C[C@H]1O here?
**A.** inactive

**Q.** Which Potency does the source give for CC(C)CCC[C@@H](C)[C@H]1CC[C@H]2[C@@H]3CC[C@@H]4C[C@H](O)CC[C@]4(C)[C@H]3CC[C@]12C here?
**A.** inactive

**Q.** For C=CCN1C(=O)C(CC(C)C)NC1=S (centres undefined), which Potency is on record?
**A.** inactive

**Q.** With O=C1CCC(c2ccccc2)(C2CCN(Cc3ccccc3)CC2)C(=O)N1 (centres undefined) as the compound, how does the Potency read?
**A.** inactive

**Q.** For C=C(Nc1ccc(OCC)cc1)Nc1ccc(OCC)cc1, which Potency is on record?
**A.** inactive

**Q.** Which Potency does the source give for NCCO/C=C/[C@H](N)C(=O)O here?
**A.** inactive

**Q.** For N=C(N)n1cccn1, which Potency is on record?
**A.** inactive

**Q.** With O=C(O)[C@H]1CN(C/C=C/P(=O)(O)O)CCN1 as the compound, how does the Potency read?
**A.** inactive

**Q.** With NC(=O)c1cc[n+](CC2=C(C(=O)O)N3C(=O)[C@@H](NC(=O)C(c4ccccc4)S(=O)(=O)[O-])[C@H]3SC2)cc1 (some centres undefined) as the compound, how does the Potency read?
**A.** inactive

**Q.** With CCc1cn([C@H]2C[C@H](O)[C@@H](CO)O2)c(=O)[nH]c1=O as the compound, how does the Potency read?
**A.** inactive

**Q.** Which Potency does the source give for CCOc1cc(CC(=O)N[C@@H](CC(C)C)c2ccccc2N2CCCCC2)ccc1C(=O)O here?
**A.** inactive

**Q.** For CC(C)(S)C(=O)N[C@@H](CS)C(=O)O, which Potency is on record?
**A.** inactive

**Q.** For CCCCCCCCCCCC[n+]1ccc2ccccc2c1, which Potency is on record?
**A.** inactive

**Q.** With Oc1ccc(Cl)c2c1CCC2 as the compound, how does the Potency read?
**A.** inactive

**Q.** With CC(C)(C)c1ccc2c(S(=O)(=O)O)c(C(C)(C)C)ccc2c1 as the compound, how does the Potency read?
**A.** inactive

**Q.** With CC(C)(C)C(=O)OCC(=O)[C@H]1CC[C@H]2[C@@H]3CCC4=CC(=O)CC[C@]4(C)[C@H]3CC[C@]12C as the compound, how does the Potency read?
**A.** inactive

**Q.** For CCCCCCOC(=O)c1cccnc1, which Potency is on record?
**A.** inactive

**Q.** For CN(C)CCC(O)(c1ccccc1)c1ccccc1Cl (centres undefined), which Potency is on record?
**A.** inactive

**Q.** With CC(C)C[C@@H](NC(=O)[C@@H](O)[C@H](N)Cc1ccccc1)C(=O)O as the compound, how does the Potency read?
**A.** inactive

**Q.** With CC12CCC(C[N+](C)(CCC[N+](C)(C)C)C1)C2(C)C (centres undefined) as the compound, how does the Potency read?
**A.** inactive

**Q.** For CC(C)(O/N=C(\C(=O)N[C@@H]1C(=O)N2C(C(=O)[O-])=C(C[n+]3ccccc3)CS[C@H]12)c1csc(N)n1)C(=O)O, which Potency is on record?
**A.** inactive

**Q.** With O=C1c2c(O)cccc2[C@H]([C@@H]2O[C@H](CO)[C@@H](O)[C@H](O)[C@H]2O)c2cc(CO)cc(O)c21 as the compound, how does the Potency read?
**A.** inactive

**Q.** With O=P(O)(O)OP(=O)(O)OP(=O)(O)O as the compound, how does the Potency read?
**A.** inactive

**Q.** With C=CC1=C(C(=O)O)N2C(=O)[C@@H](NC(=O)/C(=N\O)c3csc(N)n3)[C@H]2SC1 (stereo in doubt) as the compound, how does the Potency read?
**A.** inactive

**Q.** Which PLD induction does the source give for CCN(CC)CCn1c(=O)c(Cc2ccc(OC)cc2)nc2ccccc21 here?
**A.** 1.39% [at 7.66 µM]

**Q.** Which Potency does the source give for CCN1CCCC1CNC(=O)c1cc(S(=O)(=O)CC)ccc1OC (centres undefined) here?
**A.** inactive

**Q.** Which Potency does the source give for COc1ccc(/C=C/C(=O)Nc2ccccc2C(=O)O)cc1OC here?
**A.** inactive

**Q.** With C[N+]1(CCCCC[N+]2(C)CCCC2)CCCC1 as the compound, how does the Potency read?
**A.** inactive

**Q.** For CSCCC(N)C(=O)O (centres undefined), which Potency is on record?
**A.** inactive

**Q.** Which Potency does the source give for O=C(O)/C=C/C(=O)Nc1ccc(S(=O)(=O)Nc2nccs2)cc1 here?
**A.** inactive

**Q.** With Nc1nc(/C(=C/CC(=O)O)C(=O)N[C@@H]2C(=O)N3C(C(=O)O)=CCS[C@H]23)cs1 as the compound, how does the Potency read?
**A.** inactive

**Q.** Which Potency does the source give for CCC1OC(=O)C[C@@H](O)[C@H](C)[C@@H](O[C@@H]2O[C@H](C)C[C@H](N(C)C)[C@H]2O)[C@@H](CC=O)C[C@@H](C)C(=O)/C=C/[C@]2(C)OC2C1C (some centres undefined) here?
**A.** inactive

**Q.** With Nc1nc(NC2CC2)c2ncn([C@@H]3C=C[C@@H](CO)C3)c2n1 as the compound, how does the Potency read?
**A.** inactive

— PubChem BioAssay (Tox21)
